Several values for one entry are separate records, joined by “and”; a condition that tells them apart may be missing. Equal values may be shown once. This is part of a sample that, as a whole, favours compounds with a hit. Of some 83,000 tested, about 20% had one in any assay.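 Assay: single dose, 48 h. Readout: percent growth (0 = no net growth; negative = cell death). Active: <10.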 A number with no mark means an inactive call. Activity calls are given as the source filed them.
Key:
Experiment in all cases: NCI-60 one-dose screen, 48 h (100 = growth as untreated, 0 = no growth, -100 = all killed)
BT-549 breast = settings: 10 µM unless noted
MDA-MB-435 melanoma = settings: 10 µM unless noted
SW-620 colon = settings: 10 µM unless noted
MCF7 breast = tested on: MCF7 breast
HCT-116 colon = settings: 10 µM unless noted
HCC-2998 colon = settings: 10 µM unless noted
KM12 colon = settings: 10 µM unless noted

Row | Structure (SMILES) | growth (BT-549 breast) | growth (MDA-MB-435 melanoma) | growth (SW-620 colon) | growth (MCF7 breast; 10 µM unless noted) | growth (HCT-116 colon) | growth (HCC-2998 colon) | growth (KM12 colon) | growth (MCF7 breast; 10 µM) | growth (MCF7 breast; 100 µM)
1 | N#Cc1c(N)[nH]c(S)c1C#N | 99.4% | 98.4% | 107% | 92.1% | 97.9% | 95.6% | 116% | – | –
2 | S=C(c1ccccc1)N1CCN(c2cccc(Cl)c2)CC1 | 105% | 81.5% | 98.5% | 109% | 106% | 105% | 92.5% | – | –
3 | CC(C)c1ccc(C(=O)Nc2sc3c(CN(C)C)c(O)ccc3c2C(N)=O)cc1 | 64.4% | 63% | -37.8% (active) | -16.2% (active) | -46.5% (active) | -54.6% (active) | 6.38% (active) | – | –
4 | COc1ccc(Nc2ccnc(NCCCNc3ccnc4cc(Cl)ccc34)n2)cc1 | -16.8% (active) | -94.7% (active) | -48.7% (active) | -2.74% (active) | -100% (active) | -74.9% (active) | – | – | –
5 | c1ccc2c(c1)[nH]c1c2cc[n+]2cc3c(cc12)CCCC3 | 72.7% | 11.5% | 20.7% | – | 14.7% | 24.6% | 26.4% | -13.9% (active) | -78.5% (active) and -87.5% (active)
6 | COc1ccc2nc3cc(Cl)ccc3c(N3CCN(c4ccnc(Nc5ccc(F)cc5)n4)CC3)c2c1 | 88.3% | 74.5% | 89.2% | 48.8% | 41.4% | 79.5% | 79.1% | – | –
7 | Cn1c(N)c(N=O)c(=O)[nH]c1=O | 93.5% | 108% | 107% | 106% | 104% | 118% | 99% | – | –
8 | O=C(Nc1nc2ccccc2s1)c1cc(-c2ccc(F)cc2)n2nc(-c3ccccc3)cc2n1 | 79% | 86.5% | 67.8% | 69.3% | 45.8% | 97.5% | 68.7% | – | –
9 | Cc1ccc2c(c1)C(=O)/C(=C/c1ncc([N+](=O)[O-])n1C)O2 | -25.9% (active) | -80.6% (active) | -32.5% (active) | -1.55% (active) | 7.67% (active) | -44% (active) | -48.4% (active) | – | –
10 | CCn1c2c(c3ccccc31)SC1c3cccn3CCN1C2=S (configuration not stated) | 140% | 91.5% | 95.2% | 53.8% | 98.2% | 99.6% | 96.4% | – | –
11 | O=C1/C(=C/c2ccc([N+](=O)[O-])o2)Oc2ccc(Cl)cc21 | -53.4% (active) | -72.8% (active) | -78.7% (active) | -24.6% (active) | -26.6% (active) | – | – | – | –
12 | Clc1ccc(-n2cnc3c(Cl)ncnc32)cc1Cl | 90.3% | 99.3% | 78.6% | 89.8% | 61.1% | -75% (active) | 95% | – | –
13 | COc1cccc(/C=C2\COc3ccc(O)c(O)c3C2=O)c1OC | 35.3% | 9.09% (active) | 4.8% (active) | 16.7% | -48.4% (active) | 78.6% | 12.9% | – | –
14 | Nc1ncc(-c2cnn(C3CCNCC3)c2)cc1-c1nc2cc(Cl)ccc2o1 | 61.3% | -100% (active) | -100% (active) | -93.3% (active) | -100% (active) | -100% (active) | -100% (active) | – | –
15 | OC(Cc1cccnc1)c1ccccc1 (configuration not stated) | 107% | 110% | 100% | 104% | 107% | 107% | – | – | –
16 | CCC(=O)Nc1ccccc1C#C/C=C\C#Cc1ccccc1C(F)(F)F | 39.9% | 0.785% (active) | 29.7% | 33.2% | 41% | 70.6% | 41.5% | – | –
17 | Cc1c(C(N)=O)sc2c1C(=O)N(Cc1ccccc1)C1=NN=C(c3ccc(Cl)cc3)CN12 | 58.2% | 66.3% | 57.5% | 37.8% | 18.8% | 40.9% | 42.6% | – | –

Row | Structure (SMILES) | growth (BT-549 breast) | growth (MDA-MB-435 melanoma) | growth (SW-620 colon) | growth (MCF7 breast; 10 µM unless noted) | growth (HCT-116 colon) | growth (HCC-2998 colon) | growth (KM12 colon) | growth (MCF7 breast; 10 µM) | growth (MCF7 breast; 100 µM)
18 | S=C1SCN(Cc2ccccc2)CN1Cc1ccco1 | 102% | 37.8% | 41.7% | 18.2% | 25.5% | 103% | 58.2% | – | –
19 | O=c1[nH]c(Cl)nc2c1cnn2-c1ccccc1 | 52.9% | 52.4% | 50.6% | 84.3% | 31% | 91.2% | 18.6% | – | –
20 | O=C1CN(CO)C(=O)CN1CO | 113% | 103% | 95.9% | 101% | 103% | 104% | 105% | – | –
21 | COc1ccc2c(c1)C(=O)/C(=C/c1ccc([N+](=O)[O-])s1)O2 | -52.9% (active) | -70.4% (active) | -69.7% (active) | 3% (active) | -0.508% (active) | -6.91% (active) | -19.3% (active) | – | –
22 | CCOc1nc(-c2ccccc2)cc2c(O)c(-c3nnco3)[nH]c(=O)c12 | 41.6% | 63.8% | 32.2% | 23.3% | 39.7% | 61.5% | 48.9% | – | –
23 | Cn1[nH]cc(/C=N/C(N)=O)c1=O | 113% | 119% | 102% | 99.6% | 109% | 103% | – | – | –
24 | Clc1cccc(Cc2cn3cc(-c4ccccc4)nc3s2)c1 | 77.5% | 33.1% | 30.2% | 21.1% | 42.6% | 17.7% | 12.1% | – | –
25 | Cn1cnc([N+](=O)[O-])c1S(=O)(=O)Oc1ccc(Cl)cc1 | 103% | 78.8% | -31% (active) | 63.7% | -32.1% (active) | 83.1% | 84.9% | – | –
26 | Oc1ccccc1/C=N\Nc1ccccc1 | 65.1% | 28.6% | 34.5% | 61.1% | 68.6% | 79.6% | 19.8% | – | –
27 | Cc1nn(-c2ccc(Br)cc2)c2nc3c(nc12)C(=O)C(=O)c1ccccc1-3 | 94.7% | 110% | 93.5% | 67.3% | 86.3% | 93% | 103% | – | –
28 | COc1ccc(-c2cn(-c3ccccc3)c(-c3ccccc3)n2)cc1OC | 15% | 35.7% | 5.69% (active) | 19.1% | 20.3% | 58.8% | -3.88% (active) | – | –
29 | C=C1c2c(C)nn(-c3ccc(C#CCOC4OC(CO)C(O)C(O)C4O)cc3)c2N(C)C23C[C@H]1C1(C)c4c(C)nn(-c5ccc(C#CCOC6OC(CO)C(O)C(O)C6O)cc5)c4N(C)C(C)(C[C@H]12)C3 (some centres not stated) | 3.47% (active) | 0.0883% (active) | 11.6% | -0.735% (active) | 0.942% (active) | -3.04% (active) | -23.3% (active) | – | –
30 | NC(N)=NC(N)=NCCCc1ccccc1 | 49.5% [100 µM] | 60.5% [100 µM] | 77.8% [100 µM] | 59.2% [100 µM] | 50.6% [100 µM] | 68.5% [100 µM] | 78.1% [100 µM] | – | –
31 | NC(=O)SCC(=O)Nc1ccccc1-c1ccccc1 | 89.4% | 109% | 115% | 94.8% | 87.4% | 95.5% | – | – | –
32 | CCOC(=O)c1ccccc1OC(=O)NNc1ccccc1 | 48.3% | 50% | 45.6% | 50.3% | 70.8% | 40% | 55% | – | –
33 | CSc1nnc(C2=CC(=O)c3ccccc3C2=O)n1-c1ccccc1 | 92.9% | 96.7% | 92.1% | 94.5% | 73.8% | 85% | 61.5% | – | –
34 | CC12CCCCC1C(C(N)=O)C(=O)O2 (configuration not stated) | 113% | 120% | 104% | 99.3% | 112% | 99.6% | – | – | –

From PubChem BioAssay (NCI)
